# Source: the supplement of paper PMC12024529
# System: HEK293 WT BDD-FVIII-Gluc
# Assay: secreted FVIII-Gluc luciferase Z-score vs DMSO control; higher = more FVIII-Gluc secretion
# Conditions: 5 µM
# Procedure: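 Natural plant-compound library (480 compounds, ST catalogue IDs) screened on HEK293 cells stably expressing WT BDD-FVIII-Gaussia luciferase fusion at 5 µM. Secreted Gluc activity in the medium is given as a Z-score relative to DMSO controls.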
row,SMILES,secreted FVIII-Gluc luciferase Z-score
1,COc1c(-c2ccc(O)c(O)c2)oc2cc(O)cc(O)c2c1=O,-0.415
2,Nc1ccn([C@@H]2O[C@H](CO)[C@@H](OP(=O)(O)O)[C@H]2O)c(=O)n1,-0.278
3,COc1ccc2c(=O)c(-c3ccccc3)coc2c1,1.15
4,Nc1ncnc2c1ncn2C1OC(COP(=O)(O)OP(=O)(O)OP(=O)(O)O)C(O)C1O (centres undefined),0.477
5,Cc1c(-c2ccccc2)oc2cc(O)ccc2c1=O,-0.0243
6,Cc1c(-c2c(C)c(=O)c3c(C(C)C)c(=O)c(=O)c(C=O)c-3c2=O)c(O)c2c(C=O)c(O)c(O)c(C(C)C)c2c1O,-0.893
7,O=c1cc(-c2cccc(O)c2)oc2cc(O)ccc12,-0.00771
8,CC(=O)Oc1cc(OC(C)=O)c2c(=O)cc(-c3ccc(OC(C)=O)c(OC(C)=O)c3)oc2c1,0.33
9,COc1ccc2c3c1O[C@H]1C[C@@H](O)C=CC31CCN(C)C2 (some centres undefined),0.116
10,O=c1cc(-c2cccc(O)c2O)oc2ccccc12,-0.852
11,COc1ccc2c(=O)cc(-c3ccc(O)cc3)oc2c1,0.228
12,C[C@H](CCC(=O)O)[C@H]1CC[C@H]2[C@@H]3[C@H](O)C[C@@H]4C[C@H](O)CC[C@]4(C)[C@H]3CC[C@]12C,0.787
13,COc1ccc2[nH]c(=O)c3c(c2c1)OC(C)(C)C=C3,-1.14
14,COc1c2ccoc2cc2oc(=O)ccc12,0.335
15,Cc1cn([C@H]2C[C@H](O)[C@@H](CO)O2)c(=O)[nH]c1=O,0.713
16,O=c1c2ccccc2oc2cc(O)c(C3COCC(CO)C(O)C(O)C3O)c(O)c12 (centres undefined),0.341
17,O=C1OC(C(O)CO)C(O)=C1O (centres undefined),0.497
18,COc1cc2cc(Oc3ccc4ccc(=O)oc4c3)c(=O)oc2cc1O,0.379
19,O=C(/C=C/c1ccc(O)c(O)c1)OC(Cc1ccc(O)c(O)c1)C(=O)O (centres undefined),0.861
20,CC(=O)OCC1OC(Oc2cc(OC(C)=O)c3c(=O)cc(-c4ccc(OC(C)=O)c(OC(C)=O)c4)oc3c2)C(OC(C)=O)C(OC(C)=O)C1OC(C)=O (centres undefined),-0.756

row,SMILES,secreted FVIII-Gluc luciferase Z-score
1,O=c1cc(-c2ccccc2)oc2cc(O)c(O)c(O)c12,-0.284
2,CO[C@@H]1[C@@H](O[C@@H]2O[C@H](C)[C@@H](O[C@H]3C[C@@](C)(O)[C@@H](OC(=O)CC(C)C)[C@H](C)O3)[C@H](N(C)C)[C@H]2O)[C@@H](CC=O)C[C@@H](C)[C@@H](O)/C=C/C=C/C[C@@H](C)OC(=O)C[C@H]1OC(C)=O,0.0728
3,COc1cc(C(=O)OC2CC(C)=CCC3(C)CCC(O)(C(C)C)C23)ccc1O (centres undefined),-0.405
4,CN1C(=O)CC[C@H]1c1cccnc1,-0.0585
5,Cc1cc2c(C(C)C)c(O)c(O)c3c2c(c1-c1c(C)cc2c(C(C)C)c(O)c(O)c4c2c1OC4N)OC3N (centres undefined),-0.0294
6,O=c1c(O)c(-c2cccc(O)c2)oc2ccccc12,-0.392
7,CC1=CC(=O)C2=C(C)CCC3C(C)C(=O)OC3C12 (centres undefined),0.0708
8,O=c1[nH]cnc2c1ncn2C1OC(CO)C(O)C1O (centres undefined),-0.0892
9,COc1c2occc2cc2ccc(=O)oc12,0.821
10,O=c1cc(-c2ccccc2)oc2cc(O)cc(O)c12,0.596
11,COc1ccc2c(c1)[C@@]1(C)CCC[C@](C)(CO)C1CC2 (some centres undefined),0.437
12,COC1C(O)C(O)C(O)C(O)C1O (centres undefined),0.358
13,CN(C)[C@@H]1C(=O)C(C(=O)NCN2CCCC2)=C(O)[C@@]2(O)C(=O)C3=C(O)c4c(O)cccc4[C@@](C)(O)[C@H]3C[C@@H]12,0.407
14,CNC[C@H](O)c1ccc(O)c(O)c1,0.948
15,CC(=O)C1=C(O)C=C2Oc3c(C(C)=O)c(O)c(C)c(O)c3[C@]2(C)C1=O,1.04
16,Nc1nc2c(c(=O)[nH]1)N=C(CNc1ccc(C(=O)NC(CCC(=O)O)C(=O)O)cc1)CN2 (centres undefined),0.62
17,CCC(C)(C)C(=O)O[C@H]1C[C@@H](C)C=C2C=C[C@H](C)[C@H](CC[C@@H]3C[C@@H](O)CC(=O)O3)[C@H]21,-0.297
18,COC1OC2COC(c3ccccc3)OC2C(O)C1O (centres undefined),-1.04
19,N[C@@H](CSCC(=O)O)C(=O)O,0.103
